A selection: hits, their analogues and other compounds. The true share with any hit is near 5.5%.
Gal4-VP16 FLuc – Gal4-VP16 reporter inhibition counter-screen; Potency, µM (doses to about 53.6 µM), for inactives: top-dose activity, negative = inhibition, most hits filed as inhibitors; 3.5% of 310,000 active; AID 2546; Drosophila S2 Gal4-VP16 UAS-luciferase, luminescence, 20 h;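 further: Gal4-VP16 expression switched on by copper sulfate through the metallothionein promoter; potency means the concentration at half of the fitted maximal effect; on the % scale 0 is the no-effect control and ±100 the full control effect; nearly all actives have a fitted effect of over 50% in size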
CBFb RUNX1 block – inhibitors of human CBF-beta and RUNX1 interaction; Q01196+Q13951; AlphaScreen CBFb-His/RUNX1-biotin binding, biochemical; Potency, µM (series often up to 59.8 µM), for inactives: at the top dose activity, negative = inhibition, actives largely listed as inhibitors; 230,000 tested, under 10 active; further: % of control where 0% means no effect
Target sequence (Q01196 whole entry, looked up): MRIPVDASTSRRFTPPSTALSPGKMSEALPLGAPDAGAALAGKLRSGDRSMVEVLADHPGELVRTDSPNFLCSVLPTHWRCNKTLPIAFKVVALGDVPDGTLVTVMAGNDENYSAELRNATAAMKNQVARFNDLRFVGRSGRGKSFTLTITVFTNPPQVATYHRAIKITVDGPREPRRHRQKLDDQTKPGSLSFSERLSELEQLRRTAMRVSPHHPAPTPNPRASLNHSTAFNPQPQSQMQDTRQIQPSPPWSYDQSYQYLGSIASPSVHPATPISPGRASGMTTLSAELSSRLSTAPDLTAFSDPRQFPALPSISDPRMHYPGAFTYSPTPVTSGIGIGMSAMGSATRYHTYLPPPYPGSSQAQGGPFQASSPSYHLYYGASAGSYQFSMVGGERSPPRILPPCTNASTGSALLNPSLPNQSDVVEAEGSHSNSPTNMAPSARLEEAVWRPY
Target sequence (Q13951 whole entry, looked up): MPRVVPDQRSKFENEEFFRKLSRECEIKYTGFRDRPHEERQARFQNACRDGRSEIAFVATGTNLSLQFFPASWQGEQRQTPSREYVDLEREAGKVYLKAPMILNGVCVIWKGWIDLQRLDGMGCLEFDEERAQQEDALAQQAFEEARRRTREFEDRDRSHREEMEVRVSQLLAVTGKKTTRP
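Inhibition was taken as any reduction in AlphaScreen signal from the CBF-beta–RUNX1 pair (His and biotin tags, 30 nM each), measured after compound (15 min) and bead (90 min) incubations at room temperature.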
Six1-Eya2 blk – inhibitors of human Six1/Eya2 interaction. Q15475+O00167. AlphaScreen GST-Six1/His-Eya2 binding, biochemical; stronger effect = lower value. activity change, % (test concentration not listed). 0.56% of 360,000 active; in the data active means activity change below about -65%; inconclusive means mostly about -30% to -63%; further: on the % scale 0 is the no-effect control and ±100 the full control effect
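AlphaScreen luminescence read after one hour at 37 °C in darkness. Pin-transferred compounds met GST-Six1 and His-Eya2 protein (5X stock 250 nM/500 nM) plus glutathione donor and Ni-chelate acceptor beads (5X, 50 ug/mL).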
RORgamma inh – ROR gamma (mouse) transcription inhibition; 5.4% of 310,000 active; P51450; Drosophila S2 Gal4-RORgamma UAS-luciferase reporter, 20 h; Potency, µM (highest dose often 53.6 µM), inactives show at the highest dose activity change, negative = inhibition, usual class: inhibitors; further: potency means the concentration at half of the fitted maximal effect; on the % scale 0 is the no-effect control and ±100 the full control effect; nearly all actives have a fitted effect of over 60% in size
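Luciferase reporter read in Schneider cells carrying Gal4-RORγ (mouse) and UAS-Photinus luciferase; cells given compound 1 h before 700 uM copper sulfate induction, then incubated 20 h at ambient temperature.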
MBNL1-CUG inh – inhibitors of human MBNL1 binding to CUG repeat RNA; 0.036% of 280,000 active; AID 2675; TR-FRET MBNL1-His/biotin-(CUG)12 binding, 665/545 ratio; Potency, µM (top dose mostly 57.5 µM), inactives show at the top dose activity change, negative = inhibition, most hits filed as inhibitors; active means well fitted inhibition curve with a large enough effect in the signal ratio, with a control signal flat, not every such curve was filed as active; inconclusive means small, poorly fitted or top-dose-only effect, or effect the other way, or a change in a side signal; inactive means no such curve, though single readings can be large or run the other way; the % refers to the signal ratio; further: potency means the concentration at half of the fitted maximal effect; on the % scale 0 is the no-effect control and ±100 the full control effect
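MBNL1-His + Biotin-(CUG)12, cpd titration 92 nM–58 uM; Tb anti-His Ab 0.055 ng/ul, SA-XL665 5 nM (final); 60 min RT; ratiometric 665/545 nm, Ex 340 nm; normalized to buffer and full-complex controls.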
CtBP-E1A inh – blocks the CtBP interaction with E1A; AlphaScreen GST-E1A/His-CtBP binding, 1536-well; stronger effect = lower value; activity change, % (concentration not given with the values); 0.49% of 340,000 active; AID 651724; in the data active means activity change below about -65%; inconclusive means mostly about -30% to -63%; further: on the % scale 0 is the no-effect control and ±100 the full control effect
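Homogeneous bead-based format: GST-tagged E1A captured on glutathione donor beads, His-tagged CtBP on nickel acceptor beads; compounds precede bead addition by 2 h at 37 °C.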
* = called active by the depositor; ? = inconclusive; . = not tested or not shown; [ ] = another dose, or the depositor's remark. Unless noted, the call rests on the fitted dose curve; in most records, active means well fitted curve in the direction sought with a large enough effect; inconclusive means small, poorly fitted or top-dose-only effect, or another doubt; inactive means no such curve, though single readings can be large; an effect the other way counts as inactive or inconclusive.

SMILES | Gal4-VP16 FLuc | CBFb RUNX1 block | Six1-Eya2 blk | RORgamma inh | MBNL1-CUG inh | CtBP-E1A inh
Oc1cccc2c(NC(=S)Nc3ccc(SC(F)F)cc3)cccc12 | 7.94µM* | 2.4% | -14.6 | 6.31µM* | ? | .
O=C(NNc1ncccc1Cl)c1c(Cl)cccc1Cl | 14.1µM* | -12.5% | 1.7 | 3.98µM* | . | -10.2
C/C(=N/NC(=O)c1ccc(C(C)(C)C)cc1)c1cccnc1 | . | . | 0.7 | . | . | -1.6
O=S(=O)(c1ccc(NC(=S)N/N=C/c2c3ccccc3cc3ccccc23)cc1)N1CCOCC1 | 7.08µM* | 8.0% | -2.7 | ? | ? | .
FC(F)(F)c1ccccc1-c1nc(Nc2ccncc2)c2ccccc2n1 | ? | . | . | 11.2µM* | . | .
C[C@@H](c1ccccc1)N1C[C@H](COCc2ccccc2)Oc2cc(N3CC[C@H](N(C)C)C3)ccc2S1(=O)=O | . | . | -28.4 | . | . | ?
O=c1c2cc3c(cc2[nH]c(=S)n1C1CCN(Cc2ccccc2)CC1)OCO3 | 3.55µM* | 2.6% | -0.2 | 5.01µM* | -14.6% | -6.8
O=C(Nc1cc(S(=O)(=O)Nc2ccc(Cl)cc2)ccc1O)c1ccc(S(=O)(=O)N2CCCCCC2)cc1 | ? | 8.8% | -0.6 | ? | -4.4% | -3.6
Cc1nc(SCC(=O)c2cccc([N+](=O)[O-])c2)n[nH]1 | ? | 6.1% | 3.2 | 12.6µM* | ? | -0.8
CSCCC(NC(=O)C1CCC(C)CC1)C(=O)OCC(=O)c1ccc(Cl)cc1 (stereo unspecified) | 3.98µM* | 2.9% | 13.9 | 6.8% | ? | -8.0
Cc1nn(CC(=O)NC2CC2)c(C)c1S(=O)(=O)N(C)C | . | . | 10.9 | . | . | 3.3
CCC(C)c1ccccc1N1CC(C(=O)N2CCN(S(=O)(=O)c3ccccc3Br)CC2)CC1=O (stereo unspecified) | . | . | -4.9 | . | . | 5.4
CC1(C)COCN1S(=O)(=O)c1ccc(C(=O)Nc2nnc(-c3ccc(Cl)s3)o2)cc1 | 0.126µM* | -0.3% | -5.2 | 0.112µM* | -0.2% | -10.4
C=C1C(=O)[C@@]23[C@H](O)C[C@@H]4C(C)(C)CC[C@H](O)[C@]4(C)[C@@H]2C[C@H](O)[C@@H]1[C@H]3O | 3.16µM* | 0.9% | 0.5 | 2.51µM* | 13.7% | -2.0
CCOC(=O)/C(O)=C/c1ncc(C(F)(F)F)cc1Cl | 10µM* | -3.2% | -9.3 | 8.91µM* | ? | -9.1
CCOc1cc(/C=C2\CCC/C(=C\c3cc(Cl)c(O)c(OCC)c3)C2=O)cc(Cl)c1O | 11.2µM* | -10.8% | 3.5 | ? | 3.4% | 0.0
O=C1C(Nc2ccccc2)=C/C(=N/S(=O)(=O)c2cccs2)c2ccccc21 | 5.01µM* | . | -85.6* | 4.47µM* | ? | ?
COc1ccc([C@]23Cc4cc(C#N)ccc4C(O2)C2=C(CC4(CCCCC4)OC2=O)O3)cc1 | -2.8%[10 µM] | . | . | 19.1%[10 µM] | 11.7%[11.5 µM] | .
C/C(=N\Nc1cc(N2CCOCC2)nc(C)n1)c1ccc(F)cc1 | 2.7% | . | -1.6 | -11.8% | -1.2% | -2.0
CCc1noc(C)c1C(=O)OCC(=O)Nc1ncc(Cl)cc1Cl | -9.3% | . | -6.4 | 18.3% | -7.1% | 6.8
COc1ccc(-c2nc3cnc(N(C)C)nc3n(CCc3ccccc3)c2=O)cc1 | -11.1% | . | . | 2.2% | . | .
Cc1cccc(NC(=S)NCC(C)CSc2ccc(Cl)cc2)c1 (stereo unspecified) | 5.62µM* | 10.4% | -11.5 | 3.16µM* | 9.1% | .
C=CCOc1ccccc1OCC(O)CNC(C)C (stereo unspecified) | . | . | 5.3 | . | . | 0.1
COc1ccc(-c2cn3c(C)c(C(=O)Nc4cc(NC(C)=O)ccc4OC)sc3n2)cc1 | ? | -1.3% | -0.2 | 12.6µM* | 49.8% | 0.8
CCC(=O)Nc1ccc(Cl)c(NC(=S)NC(=O)c2ccco2)c1 | ? | 0.2% | 2.3 | 36.4% | . | -0.4
SMILES | Gal4-VP16 FLuc | CBFb RUNX1 block | Six1-Eya2 blk | RORgamma inh | MBNL1-CUG inh | CtBP-E1A inh
COCc1nnc(NC(=O)c2ccc(S(=O)(=O)N(C)c3ccccc3)cc2)o1 | 2.51µM* | 7.1% | -20.3 | 1.58µM* | ? | -29.7
COc1cc(C(C)=O)ccc1O | . | . | 0.1 | . | . | -17.5
COc1ccc(/C=C/C(=O)NNC(=O)C(C)Oc2ccccc2F)cc1OC (stereo unspecified) | . | . | -2.4 | . | . | -8.5
COc1cc(C=O)ccc1OS(=O)(=O)c1ccc(NC(C)=O)cc1 | 25.1µM* | 12.4% | 2.0 | -43.3% | -0.7% | 4.3
CCOc1ccc(N/C=C/C(=O)c2ccccc2)c([N+](=O)[O-])c1 | 7.08µM* | ? | -5.4 | 7.08µM* | 55.0% | -4.3
CSCC[C@H](NC(=O)[C@@H]1CSC2c3ccccc3C(=O)N21)C(=O)NCc1ccco1 (stereo partly specified) | -5.7% | . | -4.5 | 14.1% | -1.2% | 2.0
S=C(Nc1ccc(OCc2ccccc2)cc1)Nc1cccc(Cl)c1Cl | -40.9% | 0.9% | 9.7 | ? | ? | 8.2
Cc1ccc(-n2c(Cc3noc4ccccc34)n[nH]c2=S)cc1 | -26.8% | 2.4% | 1.1 | -7.2% | -19.9% | 2.2
CCOC(=O)N1CCN(CC(=O)Nc2c(C(=O)OC)[nH]c3ccc(Cl)cc23)CC1 | 7.94µM* | 6.3% | -11.3 | ? | 9.0% | -10.2
Cn1c(=O)n(Cc2ccccc2)c2ccccc21 | 14.3% | 6.5% | 5.5 | -3.0% | -0.3% | 0.0
CCCCn1c(N)c(N(CC(C)C)C(=O)CCNC(=O)c2ccc([N+](=O)[O-])cc2)c(=O)[nH]c1=O | . | . | 8.7 | . | . | -27.2
O=C(CC1SCCNC1=O)NCc1ccccc1 (stereo unspecified) | . | . | 1.1 | . | . | -10.1
COc1ccc(C(=O)NNC(=S)NC(=O)c2ccc(F)cc2)cc1Br | . | . | 1.6 | . | . | .
O=C(NC(=S)Nc1ccc(N2CCOCC2)cc1)c1ccc2c(c1)OCCO2 | ? | ? | ? | 8.91µM* | 4.3% | .
CCCNC(=O)C1(C)CCN(Cc2ccc(OCc3ccccc3)cc2)C1 (stereo unspecified) | . | . | 3.7 | . | . | -7.0
Cc1cccc(N(CC(=O)NC2CCCCC2)C(=O)CCCC(=O)Nc2ccccn2)c1C | 6.9% | . | 1.6 | 8.2% | 1.4% | -7.7
CC1CCN(c2ccc(NC(=S)NC(=O)c3ccc(-c4cccc([N+](=O)[O-])c4)o3)cc2)CC1 | 7.08µM* | -9.3% | -19.9 | 1.58µM* | 5.2% | -18.7
S=c1[nH]c(-c2ccccc2)cn1-c1ccccc1 | 10µM* | . | -7.7 | 10µM* | 0.9% | -15.5
COC(=O)c1ccc2nc(-c3cccc(Cl)c3)c(Cc3ccccc3)n2c1 | . | . | 0.1 | . | . | 11.3
C[C@@H]1CN([C@H](C)CO)C(=O)CCCn2cc(nn2)CO[C@H]1CN(C)C(=O)Nc1cccc2ccccc12 | . | . | -1.4 | . | . | -4.1
O=C(NC(=S)Nc1cc(-c2nc3ccccc3[nH]2)ccc1Cl)c1ccc2c(c1)OCO2 | -11.2% | -11.1% | -7.9 | 12.6µM* | -0.6% | -3.4

Screening data (PubChem BioAssay)
